# Bioassay records deposited in PubChem by Fisher Drug Discovery Resource Center.
# mcGAS MS inh – inhibitors of mouse cGAS | Q8C6L5 | recombinant mouse cGAS, cGAMP by RapidFire MS | inhibition, % at 12.5 µM | 130,000 compounds, 0.18% hits;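 active = inhibition of cGAS enzyme activity at or above 60%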;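 note: enzyme stimulated by 45 bp dsDNA with ATP and GTP substrates; cGAMP share of summed cGAMP plus half ATP and half GTP signals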
# Target sequence (Q8C6L5 whole entry, looked up): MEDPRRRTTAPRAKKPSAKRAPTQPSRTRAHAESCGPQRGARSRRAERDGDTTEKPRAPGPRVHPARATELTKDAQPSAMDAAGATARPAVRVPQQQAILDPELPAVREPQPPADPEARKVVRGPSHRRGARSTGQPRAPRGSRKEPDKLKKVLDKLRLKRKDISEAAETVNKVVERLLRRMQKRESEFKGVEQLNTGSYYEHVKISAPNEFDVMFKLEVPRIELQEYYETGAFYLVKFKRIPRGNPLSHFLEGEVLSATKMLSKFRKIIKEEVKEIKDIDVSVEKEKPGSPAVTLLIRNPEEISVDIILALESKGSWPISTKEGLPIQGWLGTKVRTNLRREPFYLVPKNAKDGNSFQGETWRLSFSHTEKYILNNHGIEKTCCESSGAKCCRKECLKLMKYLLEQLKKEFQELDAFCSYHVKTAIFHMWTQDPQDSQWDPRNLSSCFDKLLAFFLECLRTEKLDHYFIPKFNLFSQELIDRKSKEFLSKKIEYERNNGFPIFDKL
# Active calls of the source: *; ! = a repeat was not active. The sample as a whole holds a higher share of hits than the screen did.
SMILES,mcGAS MS inh
COc1ccc(C(C)=O)cc1CN1C(=O)C(C)ON=C1c1ccco1 (stereo not drawn),-6
Cc1ccc(Nc2cn[nH]c(=S)n2)c(C)c1,-9
COCCOC(=O)C1=C(C)N(C)C(=O)NC1c1ccccc1[N+](=O)[O-] (stereo not drawn),-8
N#Cc1ccccc1Oc1nc(C(F)(F)F)nc2ccccc12,-9
CN(C(=O)c1ccc(NC(=O)C2CC2)cc1)c1ccccc1,-10
COCC1(C)NC(=O)N(Cc2nc(Cc3ccccc3C)no2)C1=O (stereo not drawn),-13
Cn1c(=O)c2[nH]c(/C=N\NC(N)=S)nc2n(C)c1=O,16
CC(C)c1cc(-c2nn3c(C4COc5ccccc5O4)nnc3s2)n[nH]1 (stereo not drawn),70*
CC(NS(=O)(=O)N1CCCCC1C)c1cccs1 (stereo not drawn),-5
O=C1NC2(CCOc3ccccc32)C(=O)N1CCN1C(=O)c2ccccc2C1=O (stereo not drawn),-10
O=c1[nH]n2c(=O)c3ccccc3nc2c2ccccc12,90*
COc1ccc(-c2ccc(=O)n(Cc3cccc(C(F)(F)F)c3)n2)cc1OC,-13
CC(C)C(NS(=O)(=O)c1cccc(Cl)c1)C(=O)N1CCN(c2ccccc2)CC1 (stereo not drawn),-5
CC(C)(C)c1cc(C(F)(F)F)c2c(N)c(C(=O)NC3CC3)sc2n1,-4
CC(=O)Nc1nc2nc(C)c(C)c(=O)n2[nH]1,-12
CCOC(=O)NC(=S)NN(C)c1nc(C)cnc1C,-4
CCN1CCCC(NC(=O)c2cc(NC)ccc2OC)C1 (stereo not drawn),-33
CC(C)c1cc(C2CCN(C(=O)C3=NN(C)C(=O)CC3)CC2)[nH]n1,78*
O=C(c1ccc(N2CC(O)C2)nc1)N1CCCN(c2ncccn2)CC1,80*
COCc1ncc(CN2CCC(Cc3nnc(SC)n3C)CC2)cn1,-12
CC(=O)Oc1ccc(CN2C(=O)C(C)(C)ON=C2c2ccc(C)cc2)cc1,87*
C[n+]1c2cc(N)ccc2cc2ccc(N)cc21,99*!
CC(C)=NNc1nc(Cl)c(C#N)c(Cl)c1Cl,75*
Cc1nc2nc(C)c(Br)c(=O)n2[nH]1,69*
CC1CCCN(C(=O)c2ccc(Br)o2)C1 (stereo not drawn),54
SMILES,mcGAS MS inh
O=C(O)C=C1OC(=O)c2ccccc21,4
CSC1(CNC(=O)N2CCCC2c2cccs2)CCOCC1 (stereo not drawn),14
CC(=O)N1CCCN(c2ccncc2N)CC1,-2
Cc1cc(CCCC(=O)Nc2ccc(C(N)=O)cc2F)c(C)s1,-2
CCCn1cc(NC(=O)c2cc(-c3ccccc3)on2)cn1,72*
COC(=O)[C@@H]1C[C@H](C(=O)NCCCn2cccn2)[C@H](c2cccc(Cl)c2)N1C,-7
Cc1cccc(CS(=O)(=O)c2nc3ccccc3nc2C)c1,1
Cn1cc(CNC2CCOCC2)c(-c2cc3ccccc3o2)n1,-1
Cc1nc(C(=O)NC(c2ccncc2)c2ccccc2C)cs1 (stereo not drawn),-33
COc1cc(Cl)c(NS(=O)(=O)c2ccc3c(c2)OCCCO3)cc1OC,-6
C(=C1CCC=C1N1CCOCC1)c1nc2ccccc2[nH]1,77*
COc1ccc(S(=O)(=O)N2CCN(c3cc(Cl)ccc3Cl)CC2)cc1OC,-18
O=c1c2cnn(C3CCS(=O)(=O)C3)c2ncn1Cc1ccc(Cl)cc1 (stereo not drawn),-5
COC(=O)C1=C(C)NC(=O)NC1c1cc(Cl)c(O)c(OC)c1 (stereo not drawn),0
Cc1c2cccn2cc[n+]1CC(=O)c1ccccc1,-3
CC(=O)Nc1cc(C(=O)OCc2ccc(F)cc2)ccc1C,-7
Cc1cccnc1CN1CCN(C(=O)c2cc(C(C)C)on2)CC1,-37
N#CC1C(=N)SC(=N)C(C#N)C1c1ccc([N+](=O)[O-])cc1 (stereo not drawn),62*
COCCN(Cc1ccco1)C(=O)CNc1ccccc1Cl,5
O=c1c(O)c(-c2ccc(O)cc2)oc2cc(O)cc(O)c12,11
Cc1ccc(NC(=O)Cn2ncn3nccc3c2=O)c2cccnc12,6
CCOc1cc(/C=c2\sc3nc4cc(Br)cnc4n3c2=O)ccc1O,-21
O=c1c(O[C@@H]2O[C@H](CO)[C@H](O)[C@H](O)[C@H]2O)c(-c2ccc(O)c(O)c2)oc2cc(O)cc(O)c12,10
CC(C)c1nc2oc3ccccc3c(=O)c2c(=O)n1-c1ccccc1,-7
O=C(c1n[nH]c(C2CC2)c1Cl)N1CCN(S(=O)(=O)c2ccccc2)CC1,-37
SMILES,mcGAS MS inh
O=C1NC(=S)SC1=Cc1cc(O)c(O)c(Cl)c1,97*
O=C(Nn1c(Cc2ccc(F)cc2)n[nH]c1=S)c1ccccn1,8
N#Cc1c(N)nc2c(c1N)C(Sc1ccccc1)c1ccc(O)cc1O2 (stereo not drawn),87*
COc1cccc(-c2nc(-c3c[nH]c4ccccc34)cs2)c1OC,-2
CN(C)C(=O)C1CCCN1Cn1[nH]c(-c2ccccc2)nc1=S (stereo not drawn),17
COc1coc(C(=O)Nc2nc3ccccc3s2)cc1=O,15
O=C1NC(=S)SC1=Cc1ccccc1[N+](=O)[O-],2
Cc1cc(Cl)ccc1S(=O)(=O)NCc1ccnc(N(C)C)c1,-7
Cc1coc(-c2ccc(C)c(NC(=O)c3cccc(NS(C)(=O)=O)c3)c2)n1,-9
CCCC(C)NC(=O)C1CCCN(S(=O)(=O)c2ccc(Br)cc2)C1 (stereo not drawn),-1
NC(Cc1ccc(C(F)(F)F)cc1)c1csc(Nc2ccccn2)n1 (stereo not drawn),-15
CCn1c(C)cc(O)c(C(c2cccs2)N2CCCCC2)c1=O (stereo not drawn),63*
O=c1c2cc([N+](=O)[O-])ccc2nc2n1CCC2=Cc1ccccc1,1
C=CCn1c(=O)c2c(nc3n(-c4ccc(OC)c(Cl)c4)c(C)cn23)n(C)c1=O,-7
Cc1ccc(-c2cc(C(=O)Nc3cnn(C45CC6CC(CC(C6)C4)C5)c3)no2)cc1,6
N#Cc1cccc(NN=C2CCN(c3ccc(F)cc3)CC2)c1,89*
S=c1sc2ccc(Cl)cc2n1CN1CCN(c2ccccn2)CC1,-1
COc1cccc2c1C(=O)c1c(O)c3c(c(O)c1C2=O)C[C@@](O)(C(=O)CO)C[C@@H]3O[C@H]1C[C@H](N)[C@H](O)[C@H](C)O1,96*
O=C1NCCCCC1Sc1nc2ccccc2c(=O)n1C1CC1 (stereo not drawn),0
c1ccc(CCc2nn3c(C4COc5ccccc5O4)nnc3s2)cc1 (stereo not drawn),54
CCCCn1c(N)cc(=O)[nH]c1=O,-4
CC(C)C(CNC(=O)c1cn[nH]c1C(F)(F)F)c1ccccc1 (stereo not drawn),-9
N#Cc1ccc(/C=C2\SCCc3ccccc3C2=O)cc1,7
Cc1cc(C(=O)NNC(=O)CCNC(=O)c2ccco2)c(C)o1,-7
CCSc1nnc2c3ccccc3n(C)c2n1,-8
SMILES,mcGAS MS inh
CN(CC(=O)Nc1ccc(N2CCOCC2)cc1)C(=O)COc1ccccc1C#N,69*
O=c1c(CN(CCc2ccccc2)Cc2ccccc2)coc2c(Cl)cc(Cl)cc12,-22
O=c1c(N=Nc2cccc([N+](=O)[O-])c2)c(-c2ccccc2)[nH]n1-c1ccccc1,-6
CC(C)C(NS(=O)(=O)c1ccccc1)C(=O)N1CCN(c2cccc(Cl)c2)CC1 (stereo not drawn),60*
CNc1snc(C)c1C(=O)OCC(=O)N1CCCCCCC1,-16
O=c1c(O)c(-c2ccc(O)c(O)c2)oc2c(O[C@@H]3O[C@H](CO)[C@H](O)[C@@H](O)[C@H]3O)c(O)cc(O)c12,1
COC(=O)COc1ccc(Br)c2ccccc12,-6
CCOC(=O)c1ccc(N=CC(C#N)c2nc(-c3ccccc3)cs2)cc1 (stereo not drawn),-12
O=C(C1CCC1)N1CCCC(N2CCN(c3ccccc3F)CC2)C1 (stereo not drawn),-8
Cc1cc(N2C(=O)c3oc4ccccc4c(=O)c3C2c2cccc(F)c2)no1 (stereo not drawn),84*
CC1ON=C(c2ccco2)N(C/C=C/c2ccccc2)C1=O (stereo not drawn),46
O=C(COc1ccc(Cl)c2ccccc12)NCC(F)(F)F,-7
